Screening data deposited in PubChem by National Center for Advancing Translational Sciences (NCATS).
GLP1R ag = agonists of human GLP-1 receptor; P43220; HEK293 GLP-1R CRE-luciferase, luminescence, 4-6 h; cells express a hypersensitive GLP-1R form; Potency, µM (highest dose often 45.6 µM), most hits filed as activators; hit rate 0.007% among 380,000; AID 624172
ClpP mod = qHTS Assay for Activators of ClpP | ATP-dependent Clp protease proteolytic subunit (Bacillus subtilis (strain 168)), P80244 | purified B. subtilis ClpP, FRET peptide cleavage, 20 min | Potency, µM (titrated, usually from 57.5 µM) | hit rate 1.9% among 340,000 | AID 651965, 2013; active = well fitted falling curve with a large enough effect; inconclusive = small, poorly fitted or top-dose-only effect; inactive = no such curve, though single readings can be large or run the other way; note: the source files actives as falling curves though it sought activators and does not explain the sign; nearly all actives have a fitted effect of over 65% in size
Target sequence (P80244 whole entry, looked up): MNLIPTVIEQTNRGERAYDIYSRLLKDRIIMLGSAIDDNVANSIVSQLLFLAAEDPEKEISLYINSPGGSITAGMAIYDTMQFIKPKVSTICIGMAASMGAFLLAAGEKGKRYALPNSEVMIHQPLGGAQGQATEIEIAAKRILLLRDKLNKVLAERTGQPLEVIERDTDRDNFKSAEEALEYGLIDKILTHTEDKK
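ClpP 10 microg/mL final, pH 8 Tris/KCl buffer with BSA, glycerol, Tween-20; compound pinned in; FRET-FV substrate; RT 20 min; Ex320/Em430; ΔFRET vs ADEP 5.8 microM, DMSO, no enzyme.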
GLP1R inv ag = acts as inverse agonist at human GLP-1 receptor; P43220; HEK293 GLP-1R CRE-luciferase, luminescence, 24 h; GLP-1R form is constitutively active; Potency, µM (titrated, usually from 38.3 µM), most hits filed as inhibitors; hit rate 1.6% among 410,000; AID 624417; note: nearly all actives have a fitted effect of over 55% in size
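Inverse agonists were sought by their lowering of basal cAMP reporter luciferase output in HEK293 cells stably carrying constitutively active human GLP-1R, after 24 h compound treatment.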
HEK293 tox = cytotoxicity in counter-screen for GLP-1R inverse agonists | HEK293 cAMP-luciferase reporter cells, luminescence, 24 h | Potency, µM (titrated, usually from 38.3 µM), most hits filed as inhibitors | hit rate 0.13% among 410,000 | AID 624418;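 note: loss of luciferase light is scored as toxicity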
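Quantitative HTS format, 1536 wells, 200 cells/uL seeded. Compounds: 23 nL, 24 h, 37 °C. Detection: luciferase reagent, luminescence at 12 min RT; decreased signal taken as cytotoxic.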
A number is an active result; n = inactive; u = inconclusive; x = no result given. This is a sample that favours compounds with a hit; in the whole collection about 3.2% have one here. Unless noted, calls come from the whole dose curve; as a rule, active = well fitted curve in the direction sought with a large enough effect; inconclusive = small, poorly fitted or top-dose-only effect, or another doubt; inactive = no such curve, though single readings can be large; an effect the other way counts as inactive or inconclusive.

SMILES | GLP1R ag | ClpP mod | GLP1R inv ag | HEK293 tox
Cc1noc(-c2ccc(N3CCCCC3C)c([N+](=O)[O-])c2)n1 (centres undefined) | x | n | n | n
COc1ccc(OCC2c3cc(OC)c(OC)cc3CCN2C(=O)c2c(F)cccc2F)cc1 (centres undefined) | n | n | n | n
COc1cc2nc(NC3CCN(Cc4ccccc4)CC3)nc(N3CCCN(C)CC3)c2cc1OC | x | n | x | x
C#CC(=O)N(c1ccc(OC)c(OC)c1)C(C(=O)NC1CCCC1)c1cccs1 (centres undefined) | n | n | u | u
COc1ccc(OCC(=O)NCc2ccc3c(c2)CCN3C(=O)c2cccc(C)c2)cc1 | x | n | u | u
CCN1C(=O)[C@H]2[C@@H](c3ccc(-c4cccc(Cl)c4)c(OC)c3)N[C@@](Cc3ccccc3)(C(=O)OC)[C@H]2C1=O | n | n | u | n
COc1cccc(/C=C(/C(=O)OCC(=O)NC2CCCC(C)C2C)c2ccccc2)c1 (centres undefined) | n | n | 10µM | n
COc1ccc(NC(=O)C2CCN(c3ccc(Sc4ccc(C)cc4)nn3)CC2)cc1 | n | n | n | n
OCC1OC(n2cnc3c(SCc4ccccc4)ncnc32)C(O)C1O (centres undefined) | n | n | n | n
COc1ccc2c(c1)c(=O)oc1cc(OCC(=O)N3CCC(C)CC3)ccc12 | n | 17.8µM | n | n
COC(=O)c1cc(C(=O)OCC(=O)Nc2ccccc2OC(F)F)cc([N+](=O)[O-])c1 | n | 28µM | n | n
O=C(CN1c2ccccc2Sc2ccccc21)N/N=C/c1ccc(Cl)cc1 | n | x | 3.2µM | n
CCN(CC(O)c1cccc(O)c1)C(=O)C12CC3CC(CC(C3)C1)C2 (centres undefined) | 13µM | n | u | n
O=C(NCc1ccccc1)c1ccc(Cn2c(=O)c3cccn3c3cccnc32)cc1 | x | n | n | n
CCc1ccccc1N(C)C(=O)Cn1cnc2sc(C)c(S(=O)(=O)N3CCC(C)CC3)c2c1=O | x | n | n | n
Cn1c(N)c(C(=O)COC(=O)c2ccccc2C(=O)c2ccc(Cl)cc2)c(=O)n(C)c1=O | n | x | 11µM | n
Clc1ccccc1Nc1ncnc2c1nc1n2CCCCC1 | n | n | n | n
Cc1csc(NC(=O)CSc2nnc(-c3ccc(S(=O)(=O)N4CCCC4)cc3)o2)n1 | n | 28.2µM | n | n
O=C1N/C(=N\N=C\c2ccco2)SC1Cc1ccccc1[N+](=O)[O-] (centres undefined) | n | n | 7.1µM | 4µM
CC1CCCCN1c1c(S(=O)(=O)c2ccc(Cl)cc2)cnc2ccccc12 (centres undefined) | x | n | u | n
O=C(C(=O)N1CCN(c2cccc(Cl)c2)CC1)c1c[nH]c2ccccc12 | n | n | 8.9µM | n
Cn1cccc1C(=O)NC(=O)COC(=O)CC12CC3CC(CC(Br)(C3)C1)C2 | n | 28µM | n | n
CC1(c2ccccn2)Nc2ccccc2-c2nc3ccccc3n21 (centres undefined) | n | n | n | n
O=C(CCSCc1ccccc1Cl)NCCc1ccccc1 | x | n | u | n
COC(=O)C1C(=O)C2=C(CC1C)NC(C)=C(C(=O)OC1CCCCC1)C2c1ccc(N(C)C)cc1 (centres undefined) | n | n | 10µM | n
SMILES | GLP1R ag | ClpP mod | GLP1R inv ag | HEK293 tox
C#CCN(C[C@@H]1[C@@H](OC(=O)NCc2ccco2)[C@@H](OC(=O)NCc2ccco2)Cn2c(=O)ccc(=O)n21)S(=O)(=O)c1ccc(C)cc1 | n | n | 10µM | u
CN(C)CCCn1cnc2c(c1=N)C(c1ccccc1)c1ccc3ccccc3c1O2 (centres undefined) | n | n | u | u
CN(C)CCNC(=O)c1cc2ccccc2oc1=O | n | 28.2µM | n | n
O=C(O)c1ccc(Nc2nc3c(s2)CCCC3)cc1 | n | n | 1.78µM | n
c1ccc(CNc2ccc3ccccc3n2)nc1 | n | 28µM | n | n
CC(C)(C)C(=O)Nc1nnc(SCC(=O)Nc2nccs2)s1 | n | 20µM | n | n
COc1ccc(O)c(C(=O)c2cnc3nc4ccccc4n3c2)c1 | n | 28µM | n | n
CCN=c1scc(-c2ccccc2)n1/N=C/c1ccccn1 | n | x | 3.2µM | n
COc1ccc(Cl)cc1NC(=O)CN(C)C(=O)c1ccc(C)s1 | n | x | 5.6µM | n
COc1cccc(-c2noc(COc3ccccc3Cl)n2)c1 | x | n | n | n
O=C(COc1ccccc1Cl)Nc1ccc(OCc2cc(=O)n3ccsc3n2)cc1 | n | n | n | n
CCOc1ccc(C(C(=O)NC2CCCC2)N(Cc2ccccc2)C(=O)c2nsc(Cl)c2Cl)cc1 (centres undefined) | n | n | 10µM | n
